Test results: publication PMC11024108

Columns and labels:
[1] = biological target: Beta-synuclein (UniProt Q91ZZ3); assay: cross-link between two proteins; cross-linking mass spectrometry
[2] = biological target: Large ribosomal subunit protein uL1 (UniProt P62906); assay: as above
[3] = biological target: Actin-related protein 2/3 complex subunit 2 (UniProt Q9CVB6); assay: as above
[4] = biological target: Actin-related protein 2/3 complex subunit 3 (UniProt Q9JM76); assay: as above
[5] = biological target: Dihydropyrimidinase-related protein 1 (UniProt P97427); assay: as above
[6] = biological target: Dihydropyrimidinase-related protein 3 (UniProt Q62188); assay: as above
[7] = biological target: Large ribosomal subunit protein eL30 (UniProt P62888); assay: as above
[8] = biological target: Large ribosomal subunit protein bL17m (UniProt Q9NRX2); assay: as above
[9] = biological target: Large ribosomal subunit protein mL53 (UniProt Q96EL3); assay: as above
[10] = biological target: Histone H2A type 1-J (UniProt Q99878); assay: as above
[11] = biological target: AP-2 complex subunit beta (UniProt P63010); assay: as above
Chain of AP-2 complex subunit beta (UniProt P63010) (P63010 whole entry, one chain of several): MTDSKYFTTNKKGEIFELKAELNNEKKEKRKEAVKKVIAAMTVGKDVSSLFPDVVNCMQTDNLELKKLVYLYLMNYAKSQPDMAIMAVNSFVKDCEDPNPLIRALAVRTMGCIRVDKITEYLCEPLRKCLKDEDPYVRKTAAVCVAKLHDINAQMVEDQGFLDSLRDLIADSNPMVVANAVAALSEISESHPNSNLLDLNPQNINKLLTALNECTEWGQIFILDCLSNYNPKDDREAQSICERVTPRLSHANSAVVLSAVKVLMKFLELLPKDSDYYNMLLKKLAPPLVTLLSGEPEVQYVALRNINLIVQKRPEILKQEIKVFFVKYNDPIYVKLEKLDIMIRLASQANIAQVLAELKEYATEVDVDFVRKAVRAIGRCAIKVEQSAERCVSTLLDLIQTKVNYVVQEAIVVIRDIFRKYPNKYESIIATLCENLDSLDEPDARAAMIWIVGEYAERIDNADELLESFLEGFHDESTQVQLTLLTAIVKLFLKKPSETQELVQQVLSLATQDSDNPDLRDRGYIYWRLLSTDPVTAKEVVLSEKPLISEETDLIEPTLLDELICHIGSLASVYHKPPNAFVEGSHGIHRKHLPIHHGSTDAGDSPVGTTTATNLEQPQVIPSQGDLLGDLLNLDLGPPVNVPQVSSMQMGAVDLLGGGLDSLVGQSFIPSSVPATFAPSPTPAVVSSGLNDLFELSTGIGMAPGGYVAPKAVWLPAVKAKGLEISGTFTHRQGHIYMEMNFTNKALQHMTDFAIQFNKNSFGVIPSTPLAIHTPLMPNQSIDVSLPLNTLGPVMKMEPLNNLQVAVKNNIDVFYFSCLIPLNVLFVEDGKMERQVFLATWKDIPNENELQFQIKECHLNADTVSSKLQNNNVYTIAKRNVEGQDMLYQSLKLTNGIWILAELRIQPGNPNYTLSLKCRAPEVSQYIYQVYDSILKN

[12] = biological target: AP-1 complex subunit beta-1 (UniProt Q10567); assay: cross-link between two proteins; co-fractionation; cross-linking mass spectrometry
Chain of AP-1 complex subunit beta-1 (Q10567 whole entry, one chain of several): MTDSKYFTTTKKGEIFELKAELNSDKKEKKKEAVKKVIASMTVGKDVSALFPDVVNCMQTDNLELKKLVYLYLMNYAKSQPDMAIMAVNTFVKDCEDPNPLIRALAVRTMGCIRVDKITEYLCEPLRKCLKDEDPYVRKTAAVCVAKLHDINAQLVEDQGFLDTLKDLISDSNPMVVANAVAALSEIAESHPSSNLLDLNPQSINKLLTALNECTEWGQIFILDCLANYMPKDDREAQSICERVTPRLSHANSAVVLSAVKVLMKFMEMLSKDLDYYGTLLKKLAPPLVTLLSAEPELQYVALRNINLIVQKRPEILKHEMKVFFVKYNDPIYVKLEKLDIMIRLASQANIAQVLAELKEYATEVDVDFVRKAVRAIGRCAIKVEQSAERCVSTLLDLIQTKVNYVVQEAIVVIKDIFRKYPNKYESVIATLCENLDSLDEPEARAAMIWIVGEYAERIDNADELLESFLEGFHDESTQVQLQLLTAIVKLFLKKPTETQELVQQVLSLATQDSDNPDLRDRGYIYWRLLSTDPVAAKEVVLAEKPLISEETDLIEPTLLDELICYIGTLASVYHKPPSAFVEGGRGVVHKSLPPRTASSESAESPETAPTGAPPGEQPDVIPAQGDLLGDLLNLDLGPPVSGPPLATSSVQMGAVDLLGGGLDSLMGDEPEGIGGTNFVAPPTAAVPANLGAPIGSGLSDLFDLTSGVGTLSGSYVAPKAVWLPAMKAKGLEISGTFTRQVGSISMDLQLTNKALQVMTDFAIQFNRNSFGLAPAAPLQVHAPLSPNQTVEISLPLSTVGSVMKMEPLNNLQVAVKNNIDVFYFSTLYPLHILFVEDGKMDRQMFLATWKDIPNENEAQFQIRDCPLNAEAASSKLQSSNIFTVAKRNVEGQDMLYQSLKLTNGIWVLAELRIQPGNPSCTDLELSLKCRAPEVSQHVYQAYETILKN

[13] = biological target: Histone H2B type 1-L (UniProt Q99880); assay: cross-link between two proteins; cross-linking mass spectrometry
[14] = biological target: Histone H2B type 1-M (UniProt Q99879); assay: as above
[15] = biological target: AP-2 complex subunit beta (UniProt Q9DBG3); assay: as above
Chain of AP-2 complex subunit beta (UniProt Q9DBG3) (Q9DBG3 whole entry, one chain of several): as the sequence (P63010 whole entry, one chain of several) above, with A612T counted along it

[16] = biological target: L-lactate dehydrogenase B chain (UniProt P16125); assay: as above
[17] = biological target: Large ribosomal subunit protein eL42 (UniProt P83881); assay: as above
[18] = biological target: Large ribosomal subunit protein uL22 (UniProt Q9CPR4); assay: as above
[19] = biological target: Large ribosomal subunit protein eL27 (UniProt P61353); assay: as above
[20] = biological target: Actin, cytoplasmic 2 (UniProt P63261); assay: as above
[21] = biological target: Epsin-1 (UniProt Q9Y6I3); assay: as above
[22] = biological target: Ubiquitin-like protein NEDD8 (UniProt Q15843); assay: as above
[23] = biological target: Large ribosomal subunit protein eL24 (UniProt P83731); assay: as above
[24] = biological target: Large ribosomal subunit protein eL24 (UniProt Q8BP67); assay: as above
[25] = biological target: Actin-related protein 2/3 complex subunit 5 (UniProt Q9CPW4); assay: as above
[26] = biological target: Actin-related protein 2/3 complex subunit 5-like protein (UniProt Q9D898); assay: as above
[27] = biological target: Large ribosomal subunit protein eL34 (UniProt Q9D1R9); assay: as above

Chain of AP-2 complex subunit sigma, P53680 (P53680 whole entry, one chain of several): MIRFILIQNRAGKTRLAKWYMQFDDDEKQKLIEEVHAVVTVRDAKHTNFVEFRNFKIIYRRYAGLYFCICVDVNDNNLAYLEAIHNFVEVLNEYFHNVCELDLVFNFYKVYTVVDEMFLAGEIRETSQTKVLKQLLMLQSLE
Chain of AP-2 complex subunit sigma, P62743 (P62743 whole entry, one chain of several): as the sequence (P53680 whole entry, one chain of several) above

Alpha-synuclein, O55042
listed as a hit [1]: yes

Small ribosomal subunit protein eS1, P61247
listed as a hit [2]: yes

Actin-related protein 2, P61161
listed as a hit [3]: yes | listed as a hit [4]: yes

Dihydropyrimidinase-related protein 2, O08553
listed as a hit [5]: yes | listed as a hit [6]: yes

Actin-related protein 3B, Q641P0
listed as a hit [3]: yes

Large ribosomal subunit protein eL43, P61513
listed as a hit [7]: yes

Large ribosomal subunit protein bL32m, Q9BYC8
listed as a hit [8]: yes

Large ribosomal subunit protein uL10m, Q7Z7H8
listed as a hit [9]: yes

Large ribosomal subunit protein uL14, P62829
listed as a hit [10]: yes

AP-2 complex subunit sigma, P53680
listed as a hit [11]: yes | listed as a hit [12]: yes

Histone H2A type 1-J, Q99878
listed as a hit [13]: yes | listed as a hit [14]: yes

AP-2 complex subunit sigma, P62743
listed as a hit [15]: yes

L-lactate dehydrogenase A chain, P06151
listed as a hit [16]: yes

Large ribosomal subunit protein uL5, P62913
listed as a hit [17]: yes

Large ribosomal subunit protein eL31, P62900
listed as a hit [18]: yes

Large ribosomal subunit protein eL34, P49207
listed as a hit [19]: yes | listed as a hit [7]: yes

Ubiquitin-ribosomal protein eS31 fusion protein, P62979
listed as a hit [20]: yes | listed as a hit [21]: yes | listed as a hit [22]: yes

Large ribosomal subunit protein uL3, P39023
listed as a hit [23]: yes

Histone H2B type 1-C/E/F/G/I, P62807
listed as a hit [13]: yes | listed as a hit [14]: yes

Histone H2A type 1-C, Q93077
listed as a hit [10]: yes

Actin-related protein 3, Q99JY9
listed as a hit [3]: yes

Histone H3.2, Q71DI3
listed as a hit [13]: yes | listed as a hit [14]: yes

Small ribosomal subunit protein eS6, P62754
listed as a hit [24]: yes

Actin-related protein 2/3 complex subunit 4, P59999
listed as a hit [25]: yes | listed as a hit [26]: yes

Large ribosomal subunit protein eL8, P12970
listed as a hit [27]: yes
